This note sets out measurements from PubChem BioAssay (Tox21).

“And” between values parts separate entries of the source, which are not always exact repeats. Identical values can stand only once. Results filed as inconclusive are left out. Where a call stands in place of a potency, no number is given. Where a structure was tested more than once in an assay, its records may differ in their call. The source made the active and inactive calls. Calls come from the whole dose curve; as a rule, active = well fitted inhibition curve with a large enough effect in the signal ratio in the repeat runs (not every such curve was filed as active); inconclusive = weak or mixed curves, or effect the other way; inactive = no such curve, though single readings can be large or run the other way; the % refers to the signal ratio.
Potency is the fitted concentration of half-maximal effect.

Estrogen receptor beta (Homo sapiens), sequence (Q92731 whole entry, looked up): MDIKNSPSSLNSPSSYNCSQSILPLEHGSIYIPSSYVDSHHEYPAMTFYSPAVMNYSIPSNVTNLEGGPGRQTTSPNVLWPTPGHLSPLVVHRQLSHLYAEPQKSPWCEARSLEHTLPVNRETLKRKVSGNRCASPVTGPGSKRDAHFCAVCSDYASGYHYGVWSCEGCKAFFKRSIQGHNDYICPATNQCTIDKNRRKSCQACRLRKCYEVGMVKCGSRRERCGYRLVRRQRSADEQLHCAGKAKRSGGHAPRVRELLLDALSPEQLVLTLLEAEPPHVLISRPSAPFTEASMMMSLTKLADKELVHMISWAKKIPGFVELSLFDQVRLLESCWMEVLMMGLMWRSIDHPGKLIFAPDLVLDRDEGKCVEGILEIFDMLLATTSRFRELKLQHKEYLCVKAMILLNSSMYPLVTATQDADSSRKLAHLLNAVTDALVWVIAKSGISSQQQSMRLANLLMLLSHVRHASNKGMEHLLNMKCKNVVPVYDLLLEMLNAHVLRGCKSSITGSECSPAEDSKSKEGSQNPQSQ

This assay has as its target Estrogen receptor beta (Homo sapiens) (UniProt Q92731). As to the kind of experiment: qHTS assay to identify small molecule antagonists of the estrogen receptor beta (ER-beta) signaling pathway (AID 1259378). The following applies: ER-beta-UAS-bla HEK293T, beta-lactamase FRET ratio, 16 h; series mostly up to 92.4 µM. From the text: National Center for Advancing Translational Sciences [NCATS]
NIH Chemical Genomics Center [NCGC]
U.S. Environmental Protection Agency [EPA]
National Institutes of Environmental Health Sciences [NIEHS]
National Toxicology Program [NTP]
U.S. Food and Drug Administration [FDA]
Estrogen receptor (ER), a nuclear hormone receptor, plays an important role in development, metabolic homeostasis and reproduction. Two subtypes of ER, ER-alpha and ER-beta, have similar expression patterns with some uniqueness in both types. Endocrine disrupting chemicals (EDCs) and their interactions with steroid hormone receptors like ER causes disruption of normal endocrine function. To identify the compounds that inhibit ER signaling, an ER-beta-UAS-bla GripTite cell line (Life Technologies, Madison, WI, USA) containing a beta-lactamase reporter gene under the control of an UAS response element was used to screen Tox21 10K compound library.
Tox21 Assay Protocol Summary:
ER-beta-UAS-bla HEK293T cells were dispensed at 2,000 cells/4 uL of assay medium containing 2% charcoal stripped FBS per well into black wall/clear-bottom 1536-well plates using a Multidrop Combi (ThermoFisher Scientific, Waltham, MA) dispenser. After the assay plates were incubated at a 37C and 5% CO2 for 6 hr, 23 nL of compounds dissolved in DMSO, positive controls or DMSO only was transferred to the assay plate by a Pintool station (Kalypsys, San Diego, CA), followed by addition of 1 uL (1nM as final concentration) of 17-beta-estradiol (E2) in assay medium using a BioRAPTR FRD (Flying Reagent Dispenser, Aurora Discovery, San Diego, CA). The plates were incubated at 37C and 5% CO2 for 16 hr. Then 1 uL of LiveBLAzerTM B/G FRET substrate was added using a Flying Reagent Dispenser, the plates were incubated at room temperature for 2 hours, and fluorescence intensity was measured by an Envision plate reader (PerkinElmer, Shelton, CT).
As to `O=C(Oc1ccccc1)c1ccc(O)cc1`, the Potency was 48.9 µM (active).

With `C=C(C)C(=O)OCCCCCCCCCCCC`, the Potency result is “inactive”.

Regarding `CCCCC/C=C\C/C=C\CCCCCCCC(=O)OC`, the Potency entry is “inactive”.

Consider `Nc1c(S(=O)(=O)O)cc(Br)c2c1C(=O)c1ccccc1C2=O`, for which the Potency result was “inactive”.

As to `Cc1cc(O)cc(C)c1Cl`, the Potency entry was “inactive”.

As to `C=C1C2CCC(C2)C1(C)C` (stereo not given), the Potency result was “inactive”.

As to `CCCCCC/C=C/CCCCCCCC(=O)O`, the Potency entry is “inactive”.

As to `Oc1ccc2ccccc2c1N=Nc1ccccc1`, the Potency result is “inactive”.

Consider `OCCOCCOCCOCCO`, for which the Potency result was “inactive”.

Regarding `CCc1ccccc1O`, the Potency entry is “inactive”.

With `CC1=CC[C@H]2C[C@@H]1C2(C)C`, the Potency result is “inactive”.

Regarding `Cc1cc(Cc2ccc(N)c(C)c2)ccc1N`, the Potency entry was “inactive”.

Turning to `CN(C)c1ccc(C(=N)c2ccc(N(C)C)cc2)cc1`, the Potency result is “inactive”.

Regarding `Clc1ccc(Cl)c(Cl)c1Cl`, the Potency entry was “inactive”.

Take `CC(C)(CO)COC(=O)C(C)(C)CO`: the Potency result is “inactive”.

For the compound `NCCNCCNCCNCCN`, the Potency result was “inactive”.

`CC1=C(/C=C/C(C)=C/C=C/C(C)=C/CO)C(C)(C)CCC1`: the Potency entry was “inactive and 64.4 µM (active)”.

Turning to `COC(=O)c1ccccc1O`, the Potency result is “inactive”.

For `CC1COc2ccccc2N1C(=O)C(Cl)Cl` (stereo not given), the Potency entry is “inactive”.

Take `O=C(c1cc(O)c(O)c(O)c1)c1ccc(O)c(O)c1O`: the Potency result was “inactive”.

Take `O=S(=O)(O)c1cc(S(=O)(=O)O)c2c(N=Nc3ccccc3)c(O)ccc2c1`: the Potency entry was “inactive”.

For `CC(=O)[C@@]1(O)CC[C@H]2[C@@H]3CCC4=CC(=O)CC[C@]4(C)[C@H]3CC[C@@]21C`, the Potency entry was “inactive”.

For `O=[N+]([O-])C(CO)(CO)CO`, the Potency entry is “inactive”.

With `NCCc1ccc(O)c(O)c1`, the Potency entry is “inactive”.

Regarding `CCOC(=O)[C@H](CCc1ccccc1)N[C@@H](C)C(=O)N1Cc2ccccc2C[C@H]1C(=O)O`, the Potency result was “inactive”.

For `Cc1ccc(N)c(S(=O)(=O)O)c1`, the Potency result was “inactive”.

Consider `CC(C)(C)C1CCC(O)CC1` (stereo not given), for which the Potency result was “inactive”.

`O=C1O[C@H](CO)[C@@H](O)[C@H](O)[C@H]1O`: the Potency entry was “inactive”.

In the case of `CCCCCCCCCCCCOCC1CO1` (stereo not given), the Potency result is “inactive”.

For `CC1Cc2ccccc2N1NC(=O)c1ccc(Cl)c(S(N)(=O)=O)c1` (stereo not given), the Potency result is “inactive”.

Regarding `COC(=O)c1ccc(C(=O)OC)cc1`, the Potency result was “inactive”.

As to `Cn1c([N+](=O)[O-])cnc1COC(N)=O`, the Potency result was “inactive”.

Turning to `NS(=O)(=O)c1cc2c(cc1Cl)NC=NS2(=O)=O`, the Potency entry was “inactive”.

Take `CCCCC(CC)C(=O)OCCOCCOCCOC(=O)C(CC)CCCC` (stereo not given): the Potency entry is “inactive”.

Consider `CCCCC(CC)COC(=O)/C=C\C(=O)OCC(CC)CCCC` (stereo not given), for which the Potency entry was “inactive”.

In the case of `Oc1ccc(OCc2ccccc2)cc1`, the Potency result is “inactive”.

Take `CN(C)c1cccc(O)c1`: the Potency result was “inactive”.

With `NC(=O)/N=N/C(N)=O`, the Potency entry was “inactive”.

For `C=CC(=O)OCCCCCCCC(C)C`, the Potency result was “inactive”.

With `Nc1cc(-c2ccncc2)c[nH]c1=O`, the Potency result was “inactive”.
